Measured potencies and affinities stand elsewhere. Activity calls are given as the source filed them.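 How the source made its calls: active means fitted half-maximal dose no more than twice the top valid tested dose, for compounds that lower signal; inconclusive means fit invalid, or curve flat with activity between -70 and -30; inactive means potency past limit, curve flat within ±30, or signal increasing.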
Target: NAD-dependent protein deacylase sirtuin-5, mitochondrial (Homo sapiens) (UniProt Q9NXA8)
Sequence (Q9NXA8 whole entry, looked up): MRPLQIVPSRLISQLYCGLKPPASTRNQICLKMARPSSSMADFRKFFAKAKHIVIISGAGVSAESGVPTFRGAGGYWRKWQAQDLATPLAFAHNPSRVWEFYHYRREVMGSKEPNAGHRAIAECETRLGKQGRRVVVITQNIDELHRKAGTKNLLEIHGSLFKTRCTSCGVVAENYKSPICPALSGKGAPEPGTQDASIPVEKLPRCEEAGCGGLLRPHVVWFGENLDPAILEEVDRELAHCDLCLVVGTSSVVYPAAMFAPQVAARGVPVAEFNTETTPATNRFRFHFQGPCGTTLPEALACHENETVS
Experiment: blockers of sirtuin-5 peptide desuccinylation – biochemical, fluorescence imaging, cherry-pick, set 6, dose response (AID 720597);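 further: lower AMC signal can also come from blocking the trypsin step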
Conditions: Purified SirT5, succinyl-peptide-AMC/trypsin fluorescence; series mostly up to 15 µM

outcome, inactive:
COCC#Cc1cnc2c(c1)C(=O)N([C@@H](C)CO)C[C@@H](C)[C@@H](CN(C)C(=O)c1ccc(F)cc1)O2
C[C@@H]1CN([C@@H](C)CO)C(=O)c2cc(NC(=O)Nc3cccc4ccccc34)ccc2O[C@@H](C)CCCCO[C@@H]1CN(C)S(=O)(=O)c1ccc(Cl)cc1
C[C@H]1CN([C@@H](C)CO)S(=O)(=O)c2ccc(/C=C/c3ccccc3)cc2O[C@@H]1CN(C)C(=O)NC1CCCCC1
CN(C)CC#Cc1ccc([C@@H]2[C@@H](CO)N3CCCCN(C(=O)CN(C)C)C[C@H]23)cc1
C[C@H]1CN([C@@H](C)CO)C(=O)c2cc(NC(=O)Cc3ccccc3)ccc2O[C@H]1CN(C)Cc1ccc(Oc2ccccc2)cc1
CN(C)C(=O)c1cccc(-c2ccc([C@@H]3[C@H](CO)N4CCCCN(S(C)(=O)=O)C[C@@H]34)cc2)c1
O=C(CCN1CCCCC1)N[C@H]1CC[C@H](CC(=O)N2CCC(Cc3ccccc3)CC2)O[C@H]1CO
Cc1ccc(-c2ccc3c(c2)O[C@H](CN(C)Cc2cccnc2)[C@H](C)CN([C@H](C)CO)S3(=O)=O)cc1
COc1cccc(NC(=O)N(C)C[C@@H]2OCc3cn(nn3)CCCC(=O)N([C@H](C)CO)C[C@H]2C)c1
Cc1ccc(S(=O)(=O)N(C)C[C@H]2OCCCC[C@@H](C)Oc3ccc(NS(=O)(=O)c4ccccc4)cc3C(=O)N([C@@H](C)CO)C[C@@H]2C)cc1
C[C@@H]1CN([C@H](C)CO)C(=O)c2cccc(NC(=O)c3ccncc3)c2O[C@H]1CN(C)S(C)(=O)=O

From PubChem BioAssay AID720597 (Broad Institute, 2013)
